# In PubChem BioAssay AID1963321 (National Center for Advancing Translational Sciences (NCATS), 2024):
# Inconclusive results are not listed. A number with no mark means an inactive call. Calls of active or inactive are those of the source. The call rests on the fitted dose curve.
# Target: cAMP-dependent protein kinase catalytic subunit alpha (Homo sapiens) (UniProt P17612)
# Assay: Protein Kinase A (PKA-HiBiT) enzymatic inhibition screen - Functional assay
# Conditions: luminescence; series mostly up to 57.5 µM; activity change, negative = inhibition: at the top concentration
# Excerpt: National Center for Advancing Translational Sciences (NCATS),
# National Institute of Health (NIH), Maryland
# Discovery and optimization of novel protein-binding ligands underlies many of the methods and applications of biology, drug discovery, clinical diagnostics, and environmental toxicology. Assays for detecting the interaction of, for example, a molecule with a macromolecular target also referred to here as the target of interest (TOI) is dependent on a compatible output technology. Depending on the nature and knowledge surrounding the TOI, whether a receptor, enzyme, regulatory subunit or scaffold, or a sequence-defined nucleic acid folded into a complex tertiary structure, assay strategies can vary widely.
# Here we exploit ligand-biased changes in the structural dynamics of the target protein to control reporter alpha complementation allowing a non-competitive, non-functional, non-separation measure of ligand-target interaction.
# Using a chemical library of >1,200 compounds enriched for scaffolds known to be associated with the inhibition of firefly luciferase (FLuc) activity (PubChem AIDs 2309) we first illustrate and compare the Structural Dynamics Response (SDR) assay vs. the standard functional FLuc enzyme assay (2). Secondly, we show the specificity and sensitivity of the SDR for the Abelson tyrosine kinase (ABL1) compared to the serine/threonine protein kinase A, using an enriched chemical library of 128 compounds selected, in part, for activity annotated with ABL1 kinase activity using the Pharos database (3).
# (1) A. S. Dixon et al., NanoLuc Complementation Reporter Optimized for Accurate Measurement of Protein Interactions in Cells. ACS Chem Biol 11, 400-408 (2016).
# Chemistry & Biology, 19, 1060 - 1072 (2012).
# (3) K. J. Kelleher et al., Pharos 2023: an integrated resource for the understudied human proteome. Nucleic Acids Res 51, D1405-D1416 (2023).
# PROTOCOL TABLE (as described by Inglese J, Shamu CE and Guy RK. 2007)
# SEQUENCE No. (e.g., 1, 2, 3, etc.); […] (e.g., C. elegans, Compounds, Incubation, Read, etc.); VALUE and DESCRIPTION.
# 1. Reagent. Dispense 4 uL PKA-N-HiBiT enzyme per well at a final enzyme concentration of 10 nM in buffer with 87.5 uM ATP (functional assay) into columns 2-48 of four replicate Greiner 1536-well white,solid bottom high base, medium plates per assay. Dispense respective buffer without enzyme at 4 uL/well in column 1 of assay plates using BioRaptr 2.
# 2. Compounds. Library compounds added at 23 nL/well by pin transfer. DMSO neutral control and H-89 positive control added at 25 nL/well, transfer by Mosquito dispenser.
# 3. Incubation. Incubate enzyme and compounds at room temperature for 30 min, protect from light.
# 4. Reagent. (Functional assay) Transfer 25 nL of kemptide peptide substrate to each well of four replicate kinase assay plates with Mosquito dispenser.
# 5. Incubation. (Functional assay) Kinase Enzyme incubated with peptide substrate for 3 h at room temperature, protected from light.
# 6. Reagent. (Functional assay) Add 4 uL/well of Kinase-Glo Plus reagent (Promega) to kinase activity assay plates.
# 7. Detector. (Functional assay) Luminescence measured using CCD-based camera (ViewLux) with settings as follows: Exposure, 1 sec; Gain, High; Speed, Slow; Binning, 2X.
# Inglese J, Shamu CE and Guy RK, Reporting data from high throughput screening of small molecule libraries, Nature Chemical Biology, 2007, 3(8): 438-441. doi.org/10.1038/nchembio0807-438.
SMILES,"activity change, negative = inhibition [%]",Potency
C/C(O)=C(\C#N)C(=O)Nc1cc(Br)ccc1Br,7.7,–
O=[N+]([O-])O[C@H]1CO[C@H]2[C@@H]1OC[C@H]2O[N+](=O)[O-],8.94,–
N#Cc1cn([C@@H]2O[C@H](CO)[C@H](O)[C@@H]2O)c2ncnc(N)c12,8.35,–
O=C(NCCCNc1nc(Nc2ccc(N3CCOCC3)cc2)ncc1C1CC1)C1CCC1,6.95,–
Cc1[nH]nc2ccc(-c3cncc(OC[C@@H](N)Cc4c[nH]c5ccccc45)c3)cc12,–,2.01 µM (active)
CCNC(=O)C[C@@H]1N=C(c2ccc(Cl)cc2)c2cc(OC)ccc2-n2c(C)nnc21,6.55,–
